Assay [1] can be described thus: reduced mouse 2C T cell binding to pMHC/ICAM-1 vesicles – MLPCN validation set, flow cytometry, LFA-1/ICAM-1 modulator project, pilot screen (AID 2523;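 active = response below a set limit, under 55% cells CD8-positive and vesicle-bound, and CD8 cells' 90th-percentile brightness under 279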;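 as to vesicle binding response: mean PE anti-B7-1 fluorescence of CD8+ cells relative to row control; 100% = QL9-loaded vesicles with DMSO vehicle in the same plate row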). Particulars: 2C mouse CD8+ T cells, at 7 µM, stronger effect = lower value; double positive events: measured here: CD8+/vesicle+ event percentage.
Assay [2] addresses Integrin beta-1 (Homo sapiens) + Integrin alpha-4 (Homo sapiens) (UniProt P13612+P05556). Nature of the assay: alpha4beta1 integrin LIBS antibody binding reduction – U937 cells, HUTS-21 mAb, flow cytometry, validation set, VLA-4 allosteric modulator project, pilot screen (AID 2674;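 active = inhibition above 50%, about 3 SD of the validation set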;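 also: antibody binding induced by the VLA-4 ligand LDV present at three times its Kd; 0% = LDV ligand with antibody and no compound and 100% = antibody without LDV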). Particulars: HUTS-21 LIBS mAb binding, at 6.7 µM, stronger effect = higher value, binding induced by LDV ligand. (In general: Flow cytometry measures light scatter and fluorescence of single cells or particles in a stream.)

Assay [3] is described as follows: calorie-restriction mimetic ROS inhibitors, yeast – validation compound set, pilot screen (AID 2706;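 active = superoxide response below 65% of plate, a cut near 3 SD across the whole screen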;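 also: yeast exposed to compound for one week at 30 degrees C before staining; 100% = mean of all compound wells on the same plate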). Particulars: S. cerevisiae aging, superoxide DHE fluorescence; at 10 µM, stronger effect = lower value.
The target in assay [4] is Beta-adrenergic receptor kinase 1 (Homo sapiens) (UniProt P25098). The assay is described as follows: GRK2 binders displacing RNA aptamer, biochemical, validation, human GRK2, bead flow cytometry (AID 488806;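 active = aptamer binding inhibition above 30%, about 3 SD of noise from non-fluorescent compounds; inactive = inhibition at or below 30%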). Particulars: bead-bound GRK2, FAM-aptamer displacement, at 10 µM, stronger effect = higher value.
Assay [5] addresses Beta-2 adrenergic receptor (Homo sapiens) (UniProt P07550). Nature of the assay: agonist-induced loss of surface beta2AR – cell-based, FAP fluorogen, flow cytometry, validation set, pilot screen (AID 504459).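 Also: agonist-driven loss of surface beta2AR via internalization measured by FAP dye flow cytometry.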 The following applies: Am2.2-beta2AR cells, at 10 µM, stronger effect = higher value.
The target in assay [6] is AP-2 complex subunit beta (Homo sapiens) (UniProt P63010). Nature of the assay: beta-arrestin/AP2 interaction blockers – biochemical, validation set, GST-AP2 beads, flow cytometry, pilot screen (AID 504541;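 active = inhibition above 54%, about 3 SD of non-fluorescent compounds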;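 also: AP2 carries R879A mutation and is captured from E. coli lysate; bead-bound FITC arrestin peptide fluorescence measuring arrestin peptide binding to AP2; 0% = DMSO wells and 100% = excess unlabeled arrestin peptide control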). Particulars: FITC arrestin peptide, at 10 µM, stronger effect = higher value, AP2 beta2 appendage fragment, R879A mutant.
Assay [7] is described as follows: cytosolic pH regulators acting via V-ATPase – S. cerevisiae, pHLuorin, HTS validation (AID 504600; in the data active = response above about 15%;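 also: plate controls were DMSO for no effect and reference compound for full effect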). Particulars: V-ATPase proton transport, at 10 µM, stronger effect = higher value.
Assay [8] deals with anti-desmoglein-3 scFv antibody binding to human DSG3. Nature of the assay: blockers of pathogenic pemphigus antibody–desmoglein-3 binding – biochemical, validation compound set, bead-based, flow cytometry, pilot screen (AID 588368;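 active = binding below the plate cutoff, the plate median minus 3 SD, with a reading above zero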;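 also: signal is the median channel fluorescence of bead-bound GFP antibody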). The following applies: Protein G beads, DSG3-Fc, scFv-GFP binding, at 10 µM, stronger effect = lower value.
Assay [9] in a line: Nile Red efflux blockade in pump-expressing yeast – validation compound set, multiplex, phenotypic, pilot screen (AID 588506;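 active = efflux inhibition above 0.42, the validation set average plus 4 SD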;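 also: Nile Red retained in cells so higher fluorescence means more efflux inhibition; 0 = negative control wells and 1 = enniatin B 25 µM full block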). Particulars: S. cerevisiae pump-expressing triplex, Nile Red efflux flow cytometry; at 10 µM; stronger effect = higher value; the pumps come from Candida albicans.
The target in assay [10] is ATP-binding cassette sub-family B member 6 (Homo sapiens) (UniProt Q9NP58). Nature of the assay: blockers of ABCB6-driven porphyrin uptake – K562-ABCB6 cells, flow cytometry, validation set, pilot screen (AID 588550;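 active = inhibition above the screen-wide mean plus 3 SD, about 51%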;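 also: 0% = DMSO wells and 100% = benzethonium chloride 70 µM positive control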). Particulars: K562-ABCB6 porphyrin accumulation, 1 h, at 10 µM, stronger effect = higher value.
The nature of assay [11]: AML differentiation inducers, ER-HoxA9 marrow cells – cell-based, GFP/MAC1 double positive, flow cytometry, validation set, primary screen (AID 588685;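 active = differentiation response of at least 50%, scaled between solvent and reference control, from cells with both markers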;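 also: compound exposure lasts four days before antibody staining and flow analysis; 0% = DMSO wells and 100% = 5 µM fulvestrant positive control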). The following applies: stronger effect = higher value, normalized: vehicle 0, fulvestrant 100.
The nature of assay [12]: hit retest on RPL19A-GFP reporter strain – cell-based, S. cerevisiae, flow cytometry, cherry picks, mother/daughter gates, confirmation (AID 2270;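 active = GFP response below 50% of the DMSO control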). The following applies: 3 h, at 10 µM, stronger effect = lower value, 100 = same GFP as DMSO wells.
A short description of assay [13]: yeast TOR pathway reporter LAP4-GFP change – cell-based, cherry picks, flow cytometry, mother/daughter gates, confirmation (AID 2271;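 active = GFP response above 150% of the DMSO control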;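 also: ratio of sample to DMSO plate mean so 100% equals DMSO level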). Particulars: S. cerevisiae LAP4-GFP strain, 3 h, at 10 µM, stronger effect = higher value, 100 means same as DMSO control.
Assay [14] can be described thus: TOR pathway reporter MEP2-GFP, retest of hits – S. cerevisiae, flow cytometry GFP, cherry picks, confirmation (AID 2272;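 active = GFP response above 150% of the DMSO control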;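 also: ratio of well signal to plate DMSO mean so 100% equals DMSO level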). The following applies: S. cerevisiae MEP2-GFP strain, 3 h, at 10 µM, stronger effect = higher value.
Assay [15] in a line: yeast AGP1-GFP fluorescence change, single-dose – cell-based, flow cytometry, S. cerevisiae, cherry picks, confirmation (AID 2273;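 active = GFP response above 150% of the DMSO level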;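 also: median GFP channel fluorescence over the whole cell population gate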). Particulars: S. cerevisiae AGP1-GFP strain, 3 h, at 10 µM.
Assay [16] is described as follows: TOR pathway CIT2 reporter hit retest – S. cerevisiae, GFP fusion, cherry picks, mother/daughter gates, confirmation (AID 2274;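 active = GFP response above 150% of the DMSO level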). Particulars: S. cerevisiae CIT2-GFP strain, flow cytometry, 3 h, at 10 µM, stronger effect = higher value.
Setting [17] is: measured here: daughter cell gate.

Calls of active or inactive are those of the source.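 The calls were made as follows, unless noted: active = percent response above 42, roughly 3 SD of non-fluorescent test compounds; inactive = the rest.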

A word on the inhibition: it is the drop in the measured response relative to a control, in per cent.

Chain of Beta-2 adrenergic receptor (Homo sapiens) (P07550 whole entry, looked up): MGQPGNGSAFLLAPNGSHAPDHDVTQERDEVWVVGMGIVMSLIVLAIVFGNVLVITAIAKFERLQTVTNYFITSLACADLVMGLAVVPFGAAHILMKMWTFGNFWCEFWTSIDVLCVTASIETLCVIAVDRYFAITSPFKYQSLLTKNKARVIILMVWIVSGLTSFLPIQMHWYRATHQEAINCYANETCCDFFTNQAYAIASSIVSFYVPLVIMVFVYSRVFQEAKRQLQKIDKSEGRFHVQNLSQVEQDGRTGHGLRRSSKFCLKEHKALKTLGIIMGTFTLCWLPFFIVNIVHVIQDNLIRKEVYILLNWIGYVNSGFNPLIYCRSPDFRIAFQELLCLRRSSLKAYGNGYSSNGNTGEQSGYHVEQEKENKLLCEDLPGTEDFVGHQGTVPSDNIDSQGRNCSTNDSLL
Chain of Integrin beta-1 (Homo sapiens) + Integrin alpha-4 (Homo sapiens) (P05556 whole entry, looked up): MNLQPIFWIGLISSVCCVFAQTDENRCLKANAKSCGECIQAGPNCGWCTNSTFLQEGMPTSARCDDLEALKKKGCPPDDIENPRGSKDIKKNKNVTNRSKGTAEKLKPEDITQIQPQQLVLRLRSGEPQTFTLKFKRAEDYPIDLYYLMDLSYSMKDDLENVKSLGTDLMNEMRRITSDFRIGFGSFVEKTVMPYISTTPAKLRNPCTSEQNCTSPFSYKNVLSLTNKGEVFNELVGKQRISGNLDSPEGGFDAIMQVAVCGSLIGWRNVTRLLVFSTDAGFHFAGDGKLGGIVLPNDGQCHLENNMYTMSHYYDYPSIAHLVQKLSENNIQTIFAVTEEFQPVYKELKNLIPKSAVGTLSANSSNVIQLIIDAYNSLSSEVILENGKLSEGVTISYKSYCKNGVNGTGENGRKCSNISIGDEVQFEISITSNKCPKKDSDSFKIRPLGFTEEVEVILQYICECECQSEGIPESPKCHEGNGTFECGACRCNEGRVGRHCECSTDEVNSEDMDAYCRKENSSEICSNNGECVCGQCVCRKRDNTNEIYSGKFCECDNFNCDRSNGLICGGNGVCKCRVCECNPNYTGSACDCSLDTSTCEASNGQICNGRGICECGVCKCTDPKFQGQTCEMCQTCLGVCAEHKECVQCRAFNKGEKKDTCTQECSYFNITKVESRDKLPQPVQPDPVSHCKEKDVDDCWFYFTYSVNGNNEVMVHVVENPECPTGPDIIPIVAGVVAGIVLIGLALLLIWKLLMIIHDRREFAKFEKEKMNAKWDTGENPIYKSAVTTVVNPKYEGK
Chain of Integrin beta-1 (Homo sapiens) + Integrin alpha-4 (Homo sapiens) (P13612 whole entry, looked up): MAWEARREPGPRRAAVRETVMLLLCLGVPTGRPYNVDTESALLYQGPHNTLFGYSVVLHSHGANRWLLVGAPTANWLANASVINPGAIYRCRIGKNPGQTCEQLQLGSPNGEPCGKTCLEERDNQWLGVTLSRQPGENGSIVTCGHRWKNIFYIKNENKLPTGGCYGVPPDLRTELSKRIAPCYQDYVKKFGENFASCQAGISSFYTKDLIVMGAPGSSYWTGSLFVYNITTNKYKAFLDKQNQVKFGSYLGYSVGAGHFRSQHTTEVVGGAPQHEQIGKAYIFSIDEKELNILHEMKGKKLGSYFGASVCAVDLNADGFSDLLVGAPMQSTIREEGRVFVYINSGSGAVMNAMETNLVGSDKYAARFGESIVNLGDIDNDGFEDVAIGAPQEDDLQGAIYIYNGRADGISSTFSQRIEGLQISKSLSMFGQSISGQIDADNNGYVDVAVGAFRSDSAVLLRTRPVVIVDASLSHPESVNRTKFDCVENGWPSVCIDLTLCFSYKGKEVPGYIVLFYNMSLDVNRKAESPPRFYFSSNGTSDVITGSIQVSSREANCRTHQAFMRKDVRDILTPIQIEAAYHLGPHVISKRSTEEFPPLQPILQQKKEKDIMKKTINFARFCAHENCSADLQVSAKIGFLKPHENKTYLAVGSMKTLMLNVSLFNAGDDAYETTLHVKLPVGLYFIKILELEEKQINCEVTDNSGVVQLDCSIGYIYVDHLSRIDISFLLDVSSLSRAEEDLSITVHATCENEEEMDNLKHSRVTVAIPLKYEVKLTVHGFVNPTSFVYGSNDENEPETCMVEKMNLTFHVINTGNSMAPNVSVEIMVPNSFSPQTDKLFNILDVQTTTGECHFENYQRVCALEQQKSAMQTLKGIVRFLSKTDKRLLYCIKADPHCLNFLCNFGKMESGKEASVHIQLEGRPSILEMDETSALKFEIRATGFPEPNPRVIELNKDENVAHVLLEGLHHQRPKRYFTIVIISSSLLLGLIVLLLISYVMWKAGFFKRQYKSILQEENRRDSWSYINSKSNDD
Chain of ATP-binding cassette sub-family B member 6 (Homo sapiens) (Q9NP58 whole entry, looked up): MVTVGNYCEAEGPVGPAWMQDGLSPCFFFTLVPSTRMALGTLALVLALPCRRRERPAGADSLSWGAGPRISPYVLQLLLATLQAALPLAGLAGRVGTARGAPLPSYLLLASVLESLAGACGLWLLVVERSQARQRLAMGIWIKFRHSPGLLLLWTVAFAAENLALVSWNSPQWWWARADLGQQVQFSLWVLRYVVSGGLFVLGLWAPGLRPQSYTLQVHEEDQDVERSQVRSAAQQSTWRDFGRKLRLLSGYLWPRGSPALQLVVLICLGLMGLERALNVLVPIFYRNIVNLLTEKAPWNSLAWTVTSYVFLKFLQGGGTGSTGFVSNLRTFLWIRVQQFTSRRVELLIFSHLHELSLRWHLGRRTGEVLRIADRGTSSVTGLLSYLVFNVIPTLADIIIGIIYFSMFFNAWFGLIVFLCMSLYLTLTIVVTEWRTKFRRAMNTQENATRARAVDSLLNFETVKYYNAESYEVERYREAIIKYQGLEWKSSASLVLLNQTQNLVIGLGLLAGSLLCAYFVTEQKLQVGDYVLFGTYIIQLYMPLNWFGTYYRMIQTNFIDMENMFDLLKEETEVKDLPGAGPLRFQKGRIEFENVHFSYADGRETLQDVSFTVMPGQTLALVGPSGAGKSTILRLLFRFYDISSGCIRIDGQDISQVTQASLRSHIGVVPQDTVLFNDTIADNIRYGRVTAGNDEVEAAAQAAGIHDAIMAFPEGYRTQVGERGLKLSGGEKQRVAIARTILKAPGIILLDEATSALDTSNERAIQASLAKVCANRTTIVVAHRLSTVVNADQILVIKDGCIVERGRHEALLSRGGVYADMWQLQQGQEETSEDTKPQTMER
Chain of Beta-adrenergic receptor kinase 1 (Homo sapiens) (P25098 whole entry, looked up): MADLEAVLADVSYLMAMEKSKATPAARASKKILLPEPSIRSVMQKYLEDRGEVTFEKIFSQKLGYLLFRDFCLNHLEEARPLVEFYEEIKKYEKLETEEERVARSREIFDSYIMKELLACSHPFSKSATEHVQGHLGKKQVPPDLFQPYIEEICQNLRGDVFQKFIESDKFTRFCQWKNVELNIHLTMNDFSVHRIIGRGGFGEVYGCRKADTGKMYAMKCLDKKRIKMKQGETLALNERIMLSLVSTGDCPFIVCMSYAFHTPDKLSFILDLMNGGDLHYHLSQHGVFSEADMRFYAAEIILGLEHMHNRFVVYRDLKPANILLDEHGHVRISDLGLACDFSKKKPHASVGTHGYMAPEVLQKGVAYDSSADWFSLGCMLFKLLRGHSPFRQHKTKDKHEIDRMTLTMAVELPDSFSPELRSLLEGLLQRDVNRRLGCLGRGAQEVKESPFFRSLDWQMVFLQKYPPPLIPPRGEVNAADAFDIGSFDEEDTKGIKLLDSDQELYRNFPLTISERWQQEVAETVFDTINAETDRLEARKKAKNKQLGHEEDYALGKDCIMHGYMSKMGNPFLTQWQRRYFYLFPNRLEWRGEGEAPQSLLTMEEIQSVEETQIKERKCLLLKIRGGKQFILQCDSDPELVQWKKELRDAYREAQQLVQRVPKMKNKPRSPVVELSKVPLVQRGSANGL
Chain of AP-2 complex subunit beta (Homo sapiens) (P63010 whole entry, looked up, the tested form may be a part, one chain of several): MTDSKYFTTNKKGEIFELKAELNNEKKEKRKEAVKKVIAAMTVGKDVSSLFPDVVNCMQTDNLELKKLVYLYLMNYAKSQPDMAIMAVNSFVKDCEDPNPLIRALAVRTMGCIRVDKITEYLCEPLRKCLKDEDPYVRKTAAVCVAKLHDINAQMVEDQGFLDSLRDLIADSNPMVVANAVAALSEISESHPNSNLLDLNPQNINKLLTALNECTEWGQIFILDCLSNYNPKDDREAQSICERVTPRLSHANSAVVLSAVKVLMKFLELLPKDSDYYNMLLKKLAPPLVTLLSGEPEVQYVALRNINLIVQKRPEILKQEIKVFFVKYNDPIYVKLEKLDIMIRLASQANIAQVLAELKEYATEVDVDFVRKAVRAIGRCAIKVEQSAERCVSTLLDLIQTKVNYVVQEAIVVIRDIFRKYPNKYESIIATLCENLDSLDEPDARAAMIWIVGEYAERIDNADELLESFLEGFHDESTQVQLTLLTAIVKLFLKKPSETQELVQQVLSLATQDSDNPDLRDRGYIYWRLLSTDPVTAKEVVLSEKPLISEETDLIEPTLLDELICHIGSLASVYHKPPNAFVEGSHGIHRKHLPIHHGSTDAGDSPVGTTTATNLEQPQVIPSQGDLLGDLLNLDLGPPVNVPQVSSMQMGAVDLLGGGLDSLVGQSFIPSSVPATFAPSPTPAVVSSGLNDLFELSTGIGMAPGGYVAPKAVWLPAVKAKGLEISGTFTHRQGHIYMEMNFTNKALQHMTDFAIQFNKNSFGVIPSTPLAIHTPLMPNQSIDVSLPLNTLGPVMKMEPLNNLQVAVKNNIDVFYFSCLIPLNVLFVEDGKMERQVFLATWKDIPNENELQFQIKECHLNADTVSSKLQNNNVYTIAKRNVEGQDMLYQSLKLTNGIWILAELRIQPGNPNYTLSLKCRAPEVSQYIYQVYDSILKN

As for `COc1ccc(CCNC(=O)c2c(O)c3c([nH]c2=O)CCCC3)cc1`, the double positive events in [1] was 62.2%. For the same compound, in assay [1], the vesicle binding response was 180% (inactive). In addition, the inhibition in assay [2] is 3.14% (inactive); in [6], -16.3% (inactive); in assay [10] it was 1% (inactive). For the same compound, the superoxide response (% of plate) in assay [3] is 124% (inactive). In addition, the aptamer binding inhibition in assay [4] was -6% (inactive). In addition, the response in assay [5] is -28.9% (inactive); in assay [7], 9.51% (inactive). The binding (% of control) in [8] is 30.9% (active). The efflux inhibition (fraction of control) in [9] was 0 (inactive). Also, the differentiation response in assay [11] was -0.06% (inactive).

On to `O=C(NOC(=O)c1ccccc1)c1ccccc1`, for which the GFP response vs DMSO in assay [12] is 108% (inactive); in assay [14] it was 130% (inactive). For the same compound, the GFP response relative to DMSO in assay [13] was 118% (inactive). The GFP response, % of DMSO in [15] is 88.2% (inactive); in [16], 113% (inactive); in assay [16] (setting [17]) it was 103%; in [16] (measured here: mother cell gate), 96.6%.

Consider `Cc1oc2c(CN3CCCC3)c(O)ccc2c(=O)c1-c1ccc(Cl)cc1`, for which the double positive events in assay [1] came out at 75.9%. For the same compound, the vesicle binding response in assay [1] was 328% (inactive). Besides, the inhibition in assay [2] is 3.14% (inactive); in assay [6] it was 6.26% (inactive); in assay [10], 10% (inactive). Moreover, the superoxide response (% of plate) in assay [3] was 81.5% (inactive). Moreover, the aptamer binding inhibition in assay [4] was 1% (inactive). The response in assay [5] was -23.2% (inactive); in [7], -0.55% (inactive). Besides, the binding (% of control) in assay [8] was 96.9% (inactive). Further, the efflux inhibition (fraction of control) in [9] is 0 (inactive). Further, the differentiation response in assay [11] was -1.05% (inactive).

`Cc1cccc(N=c2oc3cc(O)ccc3cc2C(N)=O)c1`: the GFP response vs DMSO in [12] is 96.5% (inactive); in assay [14], 106% (inactive). In addition, in assay [13], the GFP response relative to DMSO is 100% (inactive). Further, the GFP response, % of DMSO in assay [15] was 102% (inactive); in assay [16], 108% (inactive); in assay [16] (setting [17]) it was 90.5%.

For the compound `O=c1c2ccccc2nc2n1-c1ccccc1CCC2`, the double positive events in [1] stood at 64.2%. Also, the vesicle binding response in assay [1] was 201% (inactive). The figures for the inhibition in [2], in [6] and in assay [10] were 13% (inactive), -5.56% (inactive) and 0% (inactive), respectively. In addition, the superoxide response (% of plate) in [3] is 96.9% (inactive). Also, the aptamer binding inhibition in [4] is 1% (inactive). The results for the response in [5] and in assay [7] were -9.83% (inactive) and 0.74% (inactive), respectively. The binding (% of control) in assay [8] is 99.2% (inactive). In addition, in [9], the efflux inhibition (fraction of control) is -0.23 (inactive). In [11], the differentiation response is 1.22% (inactive).

As for `CCC(=O)OCCNc1cc(Sc2nc3ccccc3s2)c2nonc2c1[N+](=O)[O-]`, the GFP response vs DMSO in [12] is 90.5% (inactive); in assay [14], 97.8% (inactive). Also, the GFP response relative to DMSO in [13] is 254% (active). Also, the GFP response, % of DMSO in assay [15] was 124% (inactive); in assay [16], 80.8% (inactive).

Turning to `Cc1cccc(N2C(=O)C3C(c4ccccc4)OC4(C(=O)c5ccccc5C4=O)C3C2=O)c1` (stereo unspecified), in assay [1], the double positive events stood at 56.8%. Further, the vesicle binding response in assay [1] is 143% (inactive). For the same compound, the inhibition was -5.89% (inactive) in assay [2], 6.34% (inactive) in assay [6] and 5% (inactive) in [10]. Besides, the superoxide response (% of plate) in assay [3] is 110% (inactive). For the same compound, the aptamer binding inhibition in [4] was 3% (inactive). Besides, the results for the response in assay [5] and in [7] were 1.5% (inactive) and -0.37% (inactive), respectively. Besides, the binding (% of control) in [8] is 104% (inactive). For the same compound, the efflux inhibition (fraction of control) in [9] is 0.33 (inactive). In addition, the differentiation response in assay [11] was -12% (inactive).

`CCN(CC)CCNC(=O)c1cc(S(C)(=O)=O)ccc1OC` had a double positive events in assay [1] of 58.8%. Further, the vesicle binding response in assay [1] is 219% (inactive). Further, the results for the inhibition in [2], in assay [6] and in assay [10] were -1.79% (inactive), -1.05% (inactive) and 5% (inactive), respectively. Further, the superoxide response (% of plate) in [3] was 88.3% (inactive). The aptamer binding inhibition in assay [4] was 4% (inactive). The response is 4.46% (inactive) in [5] and 4.62% (inactive) in assay [7]. Further, the binding (% of control) in assay [8] is 101% (inactive). Moreover, in assay [9], the efflux inhibition (fraction of control) was -0.28 (inactive). Also, the differentiation response in assay [11] was -5.6% (inactive).

In the case of `NC(N)=NC(=O)c1nc(Cl)c(N)nc1N`, the double positive events in [1] amounted to 62.4%. The vesicle binding response in assay [1] was 206% (inactive). Further, the inhibition in assay [2] was 7.4% (inactive); in assay [6], -4.43% (inactive); in assay [10] it was -2% (inactive). Also, the superoxide response (% of plate) in [3] was 87% (inactive). Further, the aptamer binding inhibition in assay [4] was 0% (inactive). Also, the response is -22.4% (inactive) in assay [5] and -1.82% (inactive) in assay [7]. For the same compound, the binding (% of control) in assay [8] is 104% (inactive). Also, the efflux inhibition (fraction of control) in assay [9] was -0.04 (inactive). In addition, in [11], the differentiation response is -3.02% (inactive).

`N/C(=N/OS(=O)(=O)c1ccc([N+](=O)[O-])cc1)c1ccncc1`: the double positive events in [1] was determined as 61.1%. Further, in assay [1], the vesicle binding response was 135% (inactive). Moreover, the figures for the inhibition in assay [2], in assay [6] and in [10] were 1.59% (inactive), -1.57% (inactive) and 18% (inactive), respectively. Moreover, in assay [3], the superoxide response (% of plate) is 108% (inactive). Moreover, the aptamer binding inhibition in [4] was 1% (inactive). For the same compound, the results for the response in assay [5] and in assay [7] were -5.72% (inactive) and 6.86% (inactive), respectively. Also, the binding (% of control) in assay [8] is 107% (inactive). The efflux inhibition (fraction of control) in assay [9] was -0.08 (inactive). For the same compound, the differentiation response in assay [11] is -8.96% (inactive).

`COc1cccc(N2CC34C=CC(O3)C(C(=O)O)C4C2=O)c1` (stereo unspecified) registered a double positive events in assay [1] of 60.2%. The vesicle binding response in [1] was 168% (inactive). Besides, the inhibition in assay [2] was -19.5% (inactive); in assay [6], 28.1% (inactive); in [10] it was 3% (inactive). Besides, in assay [3], the superoxide response (% of plate) was 97.6% (inactive). The aptamer binding inhibition in assay [4] was 0% (inactive). The response is -21.5% (inactive) in [5] and -2.62% (inactive) in [7]. In addition, the binding (% of control) in assay [8] was 102% (inactive). Moreover, in [9], the efflux inhibition (fraction of control) is 0.08 (inactive). Further, the differentiation response in [11] was 44% (inactive).

The compound `COc1ccc(N2C(=O)C3CCCN3C2=O)cc1` (stereo unspecified) displayed a double positive events in [1] of 61.6%. Further, the vesicle binding response in assay [1] was 146% (inactive). For the same compound, the inhibition in assay [2] is -1.79% (inactive); in assay [6] it was 9.15% (inactive); in [10], 7% (inactive). In addition, the superoxide response (% of plate) in assay [3] was 98.7% (inactive). Besides, the aptamer binding inhibition in assay [4] is -1% (inactive). In addition, the response was 7.47% (inactive) in assay [5] and 1.78% (inactive) in [7]. In addition, the binding (% of control) in assay [8] is 102% (inactive). The efflux inhibition (fraction of control) in [9] is 0.12 (inactive). In addition, the differentiation response in assay [11] was 2.4% (inactive).

The values are drawn from PubChem BioAssay.
